# Source: PubChem BioAssay (NCATS)
# Inconclusive results are not listed. Unmarked numbers belong to inactive results. Activity calls are given as the source filed them. Calls follow the shape of the dose curve; as a rule, active = well fitted curve in the direction sought with a large enough effect; inconclusive = small, poorly fitted or top-dose-only effect, or another doubt; inactive = no such curve, though single readings can be large; an effect the other way counts as inactive or inconclusive.
# Tests used:
# [1] = BET inhibitor-based combinations targeting novel dependencies in MECOM-rearranged (r) AML: SET-2 cell line (AID 2202231); conditions: SET-2 AML cells viability, CellTiter-Glo luminescence, 48 h; viability: hits give low values, concentration not given here; also: nearly all actives have a fitted effect of over 35% in size;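 as to viability: plate controls were DMSO treated cells for no effect and wells without cells for full effect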
# Method in brief: (§1)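 Here, 11-point titrations of each agent were applied to 500 seeded cells and incubated 48 hr; CellTiter-Glo signal, scaled against DMSO and empty wells, was integrated as AUC, then Z-scored within the individual line.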
# [2] = BET inhibitor-based combinations targeting novel dependencies in MECOM-rearranged (r) AML: OCI-AML3 cell line (AID 2202232); conditions: Potency: OCI-AML3 viability; also: nearly all actives have a fitted effect of over 35% in size
# Method in brief: as §1
# [3] = BET inhibitor-based combinations targeting novel dependencies in MECOM-rearranged (r) AML: MV-4-11 cell line (AID 2202233); also: nearly all actives have a fitted effect of over 45% in size
# Method in brief: (§2)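 Normalized to DMSO and empty-well controls, the luminescence data from CellTiter-Glo after 48 hr drug exposure were fitted across 11 concentrations. Reported metrics are area under the dose-response curve and its Z-transformed form.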
# [4] = BET inhibitor-based combinations targeting novel dependencies in MECOM-rearranged (r) AML: HNT-34 cell line (AID 2202234); also: nearly all actives have a fitted effect of over 35% in size
# Method in brief: as §2
# [5] = BET inhibitor-based combinations targeting novel dependencies in MECOM-rearranged (r) AML: UCSD-AML1 cell line (AID 2202235); also: nearly all actives have a fitted effect of over 40% in size
# Method in brief: as §2
# [6] = BET inhibitor-based combinations targeting novel dependencies in MECOM-rearranged (r) AML: AML-191 cell line (AID 2202236; also: nearly all actives have a fitted effect of over 35% in size)
# Method in brief: as §1
# [7] = BET inhibitor-based combinations targeting novel dependencies in MECOM-rearranged (r) AML: AML-194 cell line (AID 2202237; also: nearly all actives have a fitted effect of over 40% in size)
# Method in brief: as §1
# Potency is read from the fitted curve at half-maximal effect.
SMILES,Potency [1],Potency [2],Potency [3],Potency [4],Potency [5],Potency [6],Potency [7],viability [1]
Cc1cc(I)ccc1Nc1c(C(=O)NOCC2CC2)cc(F)c(F)c1F,20.9 µM (active),1.66 µM (active),16.6 µM (active),14.8 µM (active),5.9 µM (active),16.6 µM (active),20.9 µM (active),–
CCCc1nc(C)c2c(=O)[nH]c(-c3cc(S(=O)(=O)N4CCN(CC)CC4)ccc3OCC)nn12,–,3.72 µM (active),inactive,inactive,inactive,inactive,inactive,114%
COc1ccc(N2C(=O)N(c3c(C)cccc3Cl)Cc3cnc(Nc4ccc(C5CCN(C)CC5)cc4OC)nc32)nc1,16.6 µM (active),16.6 µM (active),2.95 µM (active),1.66 µM (active),13.2 µM (active),16.6 µM (active),18.6 µM (active),–
CC(C)=CCC[C@](C)(O[C@@H]1O[C@H](CO[C@@H]2O[C@H](CO)[C@@H](O)[C@H](O)[C@H]2O)[C@@H](O)[C@H](O)[C@H]1O)[C@H]1CC[C@]2(C)[C@@H]1[C@H](O)C[C@@H]1[C@@]3(C)CC[C@H](O[C@@H]4O[C@H](CO)[C@@H](O)[C@H](O)[C@H]4O[C@@H]4O[C@H](CO)[C@@H](O)[C@H](O)[C@H]4O)C(C)(C)[C@@H]3CC[C@]12C,–,inactive,inactive,inactive,inactive,inactive,inactive,121%
C[C@H](NC(=O)/C(C#N)=C/c1cccc(Br)n1)c1ccccc1,7.42 µM (active),4.68 µM (active),4.17 µM (active),4.17 µM (active),3.72 µM (active),4.68 µM (active),9.34 µM (active),–
Cc1cnc(NC(=O)Nc2cc(Br)c(C)cc2OC[C@@H]2CNCCO2)cn1,4.17 µM (active),3.72 µM (active),2.09 µM (active),9.34 µM (active),1.48 µM (active),2.95 µM (active),4.17 µM (active),–
CC(=O)c1cc2c(o1)C(=O)c1ccccc1C2=O,2.63 µM (active),2.63 µM (active),0.833 µM (active),2.35 µM (active),2.95 µM (active),2.35 µM (active),2.35 µM (active),–
CCc1c(C(=O)NNC(=O)[C@@H](O)c2cc(F)cc(F)c2)ccc(O)c1C,–,inactive,inactive,inactive,7.42 µM (active),inactive,inactive,97.8%
Cc1ccc(C)c(OCCCC(C)(C)C(=O)O)c1,–,inactive,inactive,inactive,inactive,inactive,inactive,116%
O=c1c(-c2ccc(O)cc2)coc2c([C@@H]3O[C@H](CO)[C@@H](O)[C@H](O)[C@H]3O)c(O)ccc12,–,inactive,inactive,inactive,inactive,inactive,inactive,113%
C[C@@H](O)[C@@H]1NC(=O)[C@H](CCCCN)NC(=O)[C@@H](Cc2c[nH]c3ccccc23)NC(=O)[C@H](Cc2ccccc2)NC(=O)[C@@H](NC(=O)[C@H](N)Cc2ccccc2)CSSC[C@@H](C(=O)N[C@H](CO)[C@@H](C)O)NC1=O,–,inactive,inactive,inactive,inactive,inactive,inactive,114%
CN1CCCN(C(=O)c2cccc(-c3ccc(/C=C4/C(=O)Nc5ccc(Cl)cc54)o3)c2)CC1,20.9 µM (active),6.61 µM (active),0.662 µM (active),2.63 µM (active),1.32 µM (active),2.95 µM (active),1.86 µM (active),–
Nc1cc(COc2c(Cl)cc(C[C@H](N)C(=O)O)cc2Cl)c2oc(-c3ccccc3)nc2c1,11.8 µM (active),13.2 µM (active),10.5 µM (active),inactive,inactive,20.9 µM (active),inactive,–
CC[C@H]1OC(=O)[C@H](C)[C@@H](O[C@H]2C[C@@](C)(OC)[C@@H](O)[C@H](C)O2)[C@H](C)[C@@H](O[C@@H]2O[C@H](C)C[C@H](N(C)C)[C@H]2O)[C@](C)(O)C[C@@H](C)C(=O)[C@H](C)[C@@H](O)[C@]1(C)O,–,inactive,inactive,inactive,inactive,inactive,inactive,113%
CC(C)C(N)C(=O)OCC(CO)OCn1cnc2c(=O)[nH]c(N)nc21 (centres undefined),–,inactive,inactive,inactive,inactive,inactive,inactive,87%
O=C(NO)c1cnc(NC2(c3ccccc3)CC2)nc1,6.61 µM (active),5.9 µM (active),3.32 µM (active),6.61 µM (active),8.33 µM (active),7.42 µM (active),8.33 µM (active),–
C=CC(=O)N1CC/C(=C\c2ccc(F)c([N+](=O)[O-])c2)C(=O)/C(=C/c2ccc(F)c([N+](=O)[O-])c2)C1,0.148 µM (active),0.0525 µM (active),0.059 µM (active),0.186 µM (active),0.166 µM (active),0.209 µM (active),0.372 µM (active),–
